Most compounds without a hit are left out; they make up all but 28% or so of the library.
CYP2C19 act: activators of human cytochrome P450 2C19; P33261; recombinant CYP2C19, luciferin-H EGE luminescence; hits give high values; 0 = fully inhibited enzyme, 1 = untreated enzyme; activation factor at 5 µM; 96,000 tested, under 10 active; AID 1025;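 active means activation factor of at least 2 at 5 µM in the primary screen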;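 further: 0 = wells with 2.5 mM tranylcypromine and 1 = vehicle-only wells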
CYP2C9 inh: human CYP2C9 inhibition. inhibition, % at 5 µM. 96,000 tested, 20% active. P11712. CYP2C9 Supersomes, luciferin-H conversion, luminescence;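 active means blocking of liver enzyme CYP2C9 beyond about 50% at 5 µM, limit read from the data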
CYP2C9 act: CYP2C9 (human) activation; 96,000 tested, 1.4% active; recombinant CYP2C9, luciferin-H conversion, luminescence; hits give high values; factor 1 = untreated enzyme, 0 = blocked; activation factor at 5 µM; P11712; AID 1024;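 active means activation factor of 2 or more for CYP2C9 at a 5 µM dose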;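 further: 0 = sulfaphenazole-blocked wells and 1 = vehicle-only wells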
PTK2B oligo ant: Pyk2 (human) oligomerization antagonism; z-score (the deposit names both 25 µM and 10 µM); Q293 cells, Pyk2 FERM NanoBiT luminescence; hits give low values; 99,000 tested, 0.83% active; AID 1347419; Q14289;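 active means Z-score of -3 or lower, scaled per plate to the spread of control and sample wells; inactive means z-score above -3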;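 further: negative z-score means lost luminescence so less FERM oligomerization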
Target sequence (Q14289 whole entry, looked up): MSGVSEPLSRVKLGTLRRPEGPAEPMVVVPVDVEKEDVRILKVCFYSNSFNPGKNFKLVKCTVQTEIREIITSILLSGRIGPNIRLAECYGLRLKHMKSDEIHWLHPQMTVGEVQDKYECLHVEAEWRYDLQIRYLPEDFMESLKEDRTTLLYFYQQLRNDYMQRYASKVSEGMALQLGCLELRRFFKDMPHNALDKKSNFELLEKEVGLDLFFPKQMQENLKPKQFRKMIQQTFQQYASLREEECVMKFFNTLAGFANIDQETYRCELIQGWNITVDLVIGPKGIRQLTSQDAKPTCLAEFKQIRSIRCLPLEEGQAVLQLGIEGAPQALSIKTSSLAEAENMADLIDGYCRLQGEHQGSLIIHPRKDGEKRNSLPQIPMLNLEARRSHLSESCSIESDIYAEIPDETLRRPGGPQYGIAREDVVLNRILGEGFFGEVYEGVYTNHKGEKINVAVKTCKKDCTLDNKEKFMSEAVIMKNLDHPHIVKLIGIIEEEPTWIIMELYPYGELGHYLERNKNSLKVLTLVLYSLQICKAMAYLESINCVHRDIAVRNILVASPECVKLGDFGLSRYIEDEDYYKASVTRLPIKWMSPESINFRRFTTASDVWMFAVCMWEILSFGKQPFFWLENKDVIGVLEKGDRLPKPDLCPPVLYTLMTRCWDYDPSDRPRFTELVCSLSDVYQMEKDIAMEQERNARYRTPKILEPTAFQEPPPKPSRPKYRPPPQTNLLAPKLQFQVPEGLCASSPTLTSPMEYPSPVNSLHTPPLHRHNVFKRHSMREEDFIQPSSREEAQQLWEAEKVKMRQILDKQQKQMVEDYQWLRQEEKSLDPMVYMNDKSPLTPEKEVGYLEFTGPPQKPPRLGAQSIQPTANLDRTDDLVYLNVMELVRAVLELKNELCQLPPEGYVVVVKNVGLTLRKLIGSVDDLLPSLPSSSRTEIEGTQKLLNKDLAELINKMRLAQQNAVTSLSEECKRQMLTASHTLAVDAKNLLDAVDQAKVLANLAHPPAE
CYP2C19 inh: human CYP2C19 inhibition | P33261 | CYP2C19 Supersomes, luciferin-H EGE luminescence, 30 min | inhibition, % at 5 µM | 96,000 tested, 21% active | AID 778;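 active means CYP2C19 inhibition above a set limit at 5 µM in the primary screen, cut at about 50% in these data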;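 further: plate controls were negative control wells for no effect and 2.5 mM tranylcypromine positive control for full effect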
* = called active by the depositor; / = no result shown.

SMILES	CYP2C19 act	CYP2C9 inh	CYP2C9 act	PTK2B oligo ant	CYP2C19 inh
Cn1c(C(=O)N2CCCC2)cc2c(=O)n(C)c3ccccc3c21	0.9	7	0.9	/	8
Cc1ccc(C)c(S(=O)(=O)Nc2ccc3scnc3c2)c1	0	66*	0.3	-1.4	100*
CCOC(=O)c1sc(NC(=O)c2cc3c(C)nn(-c4ccccc4)c3s2)nc1C	1	4	1	/	-4
CCCCN1C(=O)C2NN=C(C(=O)OC)C2C1=O (stereo not drawn)	0.6	-6	1.1	1.4	44
COc1ccc(Nc2nc(NCc3ccco3)nc(N/N=C/c3ccc(O)cc3)n2)cc1	/	/	/	-2.7	/
COc1ccc(NC(=O)CN(C)S(=O)(=O)c2cccc3cccnc23)cc1	0.3	90*	0.1	/	70*
CC(=O)c1c(C)[nH]c(C(=O)OCn2nnc3ccccc3c2=O)c1C	0.9	-9	1.1	-0.65	11
COC(=O)c1cccc(NC(=O)C(C)N2C(=O)c3ccccc3C2=O)c1 (stereo not drawn)	0.5	98*	0	1.3	48
CS(=O)(=O)c1ccccc1COC(=O)Nc1ccc(Cl)cc1	0.3	-1	1	-2.5	69*
CC(C)(C)NC(=O)c1ccccc1-c1nc(-c2ccccc2Cl)no1	0.2	100*	0	-0.71	85*
O=C(O)c1ccc(N2Cc3ccccc3C2)cc1O	0.5	53*	0.5	0.33	48
O=C1/C(=C\c2cccnc2)CCc2ccccc21	0.3	28	0.7	0.22	75*
COc1ccc(C2CN=NC23CCCc2ccccc2C3=O)cc1 (stereo not drawn)	0.4	48	0.5	0.31	59*
C=CCNC(=O)CN(c1ccccc1OCC)S(=O)(=O)c1ccc(C)cc1	0.3	68*	0.3	0.3	66*
Cc1ccc(NC(=O)C2=C(O)c3ccccc3N(C)S2(=O)=O)cc1	1.1	73*	0.3	0.29	-10
Cc1cccc(N2CCN(C(=O)CN3CCOc4ccccc43)CC2C)c1 (stereo not drawn)	0.1	54*	0.5	/	94*
Cc1ccc(-c2ccc(/C=N/N3C(=O)C4C5C=CC(CC5)C4C3=O)o2)c([N+](=O)[O-])c1 (stereo not drawn)	1	70*	0.3	-0.2	-1
CCCCSC(=S)N(C)C1CCS(=O)(=O)C1 (stereo not drawn)	0.5	29	0.7	0.82	49
O=C1CC(c2ccccc2)NC(=O)N1 (stereo not drawn)	1	-2	1	-0.18	-1
COc1ccc2nc(N3CCC(O)CC3)c(C#N)cc2c1	0.4	16	0.8	0.45	63*
O=C(O)c1nc(-c2ccccc2)n(-c2ccc(Cl)cc2)n1	1	7	0.9	1.3	-1
O=C(Nc1nc(-c2ccccc2)cs1)C1CCCN(S(=O)(=O)c2cccc([N+](=O)[O-])c2)C1 (stereo not drawn)	0.5	62*	0.4	-0.36	48
O=S(=O)(c1ccc(Br)cc1)N1CCN(c2cc(-c3ccccc3)nc3ncnn23)CC1	0.6	28	0.7	-0.9	37
C=CCn1c(=O)c2ccccc2n2c(SCc3nc4ccccc4s3)nnc12	0.4	37	0.6	-0.71	62*
Cc1ccc(CNC(=O)C2CCN(S(=O)(=O)N3CCOCC3)CC2)cc1	1.1	-5	1.1	1.7	-8
SMILES	CYP2C19 act	CYP2C9 inh	CYP2C9 act	PTK2B oligo ant	CYP2C19 inh
O=C(NC(Nc1cc(C(F)(F)F)ccc1Cl)C(=O)c1ccccc1)c1ccccc1 (stereo not drawn)	0.9	-5	1	-0.11	7
COCc1cc(C)nc(N2CCCCC2)c1C#N	/	/	/	-0.38	/
Cn1c(CO)cnc1SCc1ccc([N+](=O)[O-])cc1	0.3	31	0.7	2.1	65*
O=C(Nc1ccccc1C(F)(F)F)c1cc(S(=O)(=O)N2CCOCC2)ccc1F	/	/	/	0.1	/
CCOc1ccc(-c2nc(N)ncc2-c2ccccc2)c(O)c1	0.9	27	0.7	-2.5	12
N#CCCn1cc(/C=N/O)c(-c2ccc(-c3ccccc3)cc2)n1	1.1	15	0.8	-4.1*	-6
Cc1csc(NC(=O)CSc2nnc(-c3cccs3)n2C)n1	0.5	41	0.6	0.12	52*
CC(C)Oc1cccc(-c2cc(C(=O)N3CCN(S(C)(=O)=O)CC3)c3ccccc3n2)c1	1.1	12	0.9	0.05	-5
CCOC(=O)c1c(-c2cccs2)csc1NC(=O)CN1CCOCC1	0.5	73*	0.3	-2	45
CCCNC(=O)N1CCN(S(=O)(=O)c2ccc(C)c(C)c2)CC1	/	/	/	0.42	/
COc1ccc(CCC(=O)NC2=NCCS2)cc1OC	0.4	-69	1.7	0.16	61*
O=S(=O)(NC1CC1)c1ccc(S(=O)(=O)N2CCCc3ccccc32)cc1	0.1	78*	0.2	-1.1	90*
O=C(Nc1cccc(C(F)(F)F)c1)C12CC3CC(CC(C3)C1)C2	/	/	/	0.14	/
O=C(O)CCc1ccc(S(=O)(=O)NCCc2ccccc2)cc1	1.2	2	1	0.28	-16
O=C1NC(=Nc2ccccc2)S/C1=C\c1cccn1-c1ccccc1	0.8	-67	1.7	-2.2	18
COC(=O)Nc1nnc(CCc2ccccc2)s1	0.8	2	1	-0.01	16
COc1cc(CNCCSc2nnnn2C)cc(Br)c1OCc1ccccc1F	0.3	9	0.9	0.27	68*
O=C(c1ccc(NS(=O)(=O)c2cccs2)cc1)N1CCCCC1	/	/	/	0.46	/
CC(=O)N1CCC2(CC1)C(C#N)=C(N)OC1=C2C(=O)CC(C)(C)C1	1.1	-19	1.2	-0.2	-8
C=CCOC(=O)C1C(=O)CC(C)(O)C(C(=O)OCC=C)C1c1ccc(OCC)cc1 (stereo not drawn)	0.8	22	0.8	-0.68	22
O=C(Cn1nc(Cl)nc1Cl)Nc1ccccc1	0.6	11	0.9	1	40
CC(C(=O)NCc1ccccc1)N1C(=O)CN(C)C(=O)c2ccccc21 (stereo not drawn)	0.7	-3	1	0.26	30
N#Cc1c(-n2cccc2)cccc1-n1cccc1	0.4	-270	3.7*	-0.18	62*
O=C(CN1CCN(c2ccc(F)cc2)CC1)Nc1ccc(-n2cnnn2)cc1	/	/	/	0.87	/
Cc1ccc(-c2nc3ncccn3c2Nc2ccc3c(c2)OCCO3)o1	0.6	53*	0.5	1	43
COCCNC(=O)CN(C(=O)CCC(=O)Nc1nccs1)c1ccccc1OC	0.9	34	0.7	2.1	11
Cc1ccc(S(=O)(=O)n2ccc(-c3cccc(OCc4c(F)cccc4Cl)c3)n2)cc1	0.8	68*	0.3	-0.55	20
CC(=O)C1=C(O)C(=O)N(CCN(C)C)C1c1ccc(Cl)cc1 (stereo not drawn)	1.1	-13	1.1	0.36	-9

Assay outcomes deposited in PubChem by Sanford-Burnham Center for Chemical Genomics.
